Read-out in experiment [1]: Human Leukocyte Antigen - DR isotype (HLADR), HLA-DRA (gene 3122)
Kind of experiment: BSK_BE3C_HLADR: BioMAP Diversity Plus: BE3C Assay for Human Leukocyte Antigen - DR isotype (HLADR) Biomarker Activity (AID 2283032). Particulars: primary human bronchial epithelial cells; actives raise or lower the signal. Summed up:
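Primary human bronchial epithelial cells (BE3C); 24 h chemical exposure; HLA-DR by ELISA; bidirectional curve fit vs DMSO baseline.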

Read-out in experiment [2]: Vascular cell adhesion molecule 1 (VCAM1), VCAM1 (gene 7412)
Kind of experiment: BSK_4H_VCAM1: BioMAP Diversity Plus: 4H Assay for Vascular cell adhesion molecule 1 (VCAM1) Biomarker Activity (AID 2283033).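 As to outcome: cell-surface VCAM-1 protein measured by ELISA.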 Particulars: primary human endothelial cells (HUVEC); actives raise or lower the signal. Summed up:
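HUVEC, 24 h post-dose; VCAM-1 by ELISA. Bidirectional curve fit vs DMSO baseline. Parallel SRB total-protein stain (0.1% SRB after 10% TCA fixation, 560 nm) for cytotoxicity.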

Read-out in experiment [3]: Interferon-gamma inducible Protein 10 (IP10), CXCL10 (gene 3627)
Kind of experiment: BSK_BE3C_IP10: BioMAP Diversity Plus: BE3C Assay for Interferon-gamma inducible Protein 10 (IP10) Biomarker Activity (AID 2283034). The settings on record: primary human bronchial epithelial cells; actives raise or lower the signal. Summed up: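 ELISA readout of IP-10 in BE3C system: primary human bronchial epithelial cells, 24 h post-dosing; bidirectional curve fit vs DMSO baseline.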

Read-out in experiment [4]: Monokine induced gamma interferon (MIG), CXCL9 (gene 4283)
Kind of experiment: BSK_BE3C_MIG: BioMAP Diversity Plus: BE3C Assay for Monokine induced gamma interferon (MIG) Biomarker Activity (AID 2283035).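 Also: MIG protein measured by ELISA in BE3C cultures after 24 h of dosing.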 The settings on record: primary human bronchial epithelial cells; actives raise or lower the signal. The method, boiled down: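 Dose cells (human primary bronchial epithelial), incubate 24 h, quantify MIG by ELISA, then fit concentration–response in both directions relative to DMSO control.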

Read-out in experiment [5]: Transforming growth factor beta 1 (TGFb1), TGFB1 (gene 7040)
Kind of experiment: BSK_BE3C_TGFb1: BioMAP Diversity Plus: BE3C Assay for Transforming growth factor beta 1 (TGFb1) Biomarker Activity (AID 2283036;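 also: TGF-b1 protein level measured by ELISA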). The settings on record: primary human bronchial epithelial cells; actives raise or lower the signal. The method, boiled down: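 Read-out: ELISA for TGF-b1 in primary human bronchial epithelial cultures, 24 h post-dose. Bidirectional curve fitting vs DMSO control; gain or loss of signal both scored.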

Read-out in experiment [6]: Plasminogen activator inhibitor-1 (PAI1), SERPINE1 (gene 5054)
Kind of experiment: BSK_BE3C_PAI1: BioMAP Diversity Plus: BE3C Assay for Plasminogen activator inhibitor-1 (PAI1) Biomarker Activity (AID 2283037). Particulars: primary human bronchial epithelial cells; actives raise or lower the signal. Summed up:
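ELISA read-out of PAI-1 from human bronchial epithelial primary cells, 24 h post-dosing; bidirectional curve fit vs DMSO baseline, gain or loss of signal scored.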

Read-out in experiment [7]: urokinase plasminogen activator (uPA), PLAU (gene 5328)
Kind of experiment: BSK_BE3C_uPA: BioMAP Diversity Plus: BE3C Assay for urokinase plasminogen activator (uPA) Biomarker Activity (AID 2283038).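 Also: uPA protein level quantified by ELISA in cell cultures; uPA read one day after compound addition.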 Particulars: primary human bronchial epithelial cells; actives raise or lower the signal. The method, boiled down:
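Bronchial epithelial cells (human, primary); chemical 24 h; uPA by ELISA; bidirectional fit vs DMSO. SRB (0.1%, after 10% TCA fixation, 560 nm) in parallel cultures for cytotoxicity.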

Read-out in experiment [8]: Urokinase-type plasminogen activator receptor (uPAR), PLAUR (gene 5329)
Kind of experiment: BSK_BE3C_uPAR: BioMAP Diversity Plus: BE3C Assay for Urokinase-type plasminogen activator receptor (uPAR) Biomarker Activity (AID 2283039).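 Also: uPAR protein level measured by ELISA on the cells; cells exposed to compound for one day before measurement.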 The settings on record: primary human bronchial epithelial cells; actives raise or lower the signal. Summed up: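 ELISA readout of uPAR on human lung primary bronchial epithelial cells, 24 h post-dosing. Bidirectional curve fit relative to DMSO vehicle baseline; gain or loss of signal both scored.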

Read-out in experiment [9]: Interleukin-6 (IL6), IL6 (gene 3569)
Kind of experiment: BSK_CASM3C_IL6: BioMAP Diversity Plus: CASM3C Assay for Interleukin-6 (IL6) Biomarker Activity for (AID 2283040). Particulars: primary human coronary artery smooth muscle cells; actives raise or lower the signal.

Read-out in experiment [10]: Tissue plasminogen activator (tPA), PLAT (gene 5327)
Kind of experiment: BSK_BE3C_tPA: BioMAP Diversity Plus: BE3C Assay for Tissue plasminogen activator (tPA) Biomarker Activity (AID 2283041).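 Also: tPA level quantified by ELISA one day after compound addition.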 The settings on record: primary human bronchial epithelial cells; actives raise or lower the signal. The method, boiled down: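 ELISA read-out of tPA on human primary bronchial epithelial cells, 24 h post-dosing; bidirectional fit vs DMSO negative control/baseline.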

The structures appear in SMILES notation. Calls of active or inactive are those of the source. The calls were made as follows: active = hit-call score of the fitted dose curve at least 0.9, where 1 is the maximum; inactive = score below 0.9.

Turning to `NCCOCCOCCN`, the result in experiment [1], in [2], in experiment [3], in experiment [4], in experiment [5] and in experiment [6] was inactive. Further, the outcome in experiment [7], in experiment [8], in experiment [9] and in experiment [10] was inactive.

For `Cc1occc(=O)c1O`, the outcome in [1], in experiment [2], in experiment [3], in experiment [4], in experiment [5] and in experiment [6] was inactive. Besides, the result in [7], in [8], in experiment [9] and in [10] was inactive.

On to `O=C(NS(=O)(=O)/C=C/c1cccs1)c1ccc(F)cc1Br`, for which the result in experiment [1], in experiment [2], in [4], in experiment [5], in experiment [6] and in [7] was inactive. The outcome in [8], in experiment [9] and in experiment [10] was inactive. For the same compound, the half-maximal activity concentration (AC50) (usually the concentration at which the activity in the assay is half-maximal) in [3] was 32.6 µM (active).

Regarding `O=C(O)c1[nH]n(-c2ccc(S(=O)(=O)O)cc2)c(=O)c1N=Nc1ccc(S(=O)(=O)O)cc1`, the outcome in [1], in experiment [2], in [3], in [4], in [5] and in experiment [6] was inactive. Moreover, the result in [7], in experiment [8], in experiment [9] and in [10] was inactive.

For the compound `CC(=O)[C@@]1(O)CC[C@H]2[C@@H]3CCC4=CC(=O)CC[C@]4(C)[C@H]3CC[C@@]21C`, the result in experiment [1], in experiment [2], in experiment [3], in experiment [4], in [5] and in experiment [6] was inactive. The result in experiment [7], in experiment [8] and in experiment [10] was inactive. The AC50 in experiment [9] was 29.5 µM (active).

On to `COC(=O)CCC(=O)OC`, for which the result in experiment [1], in experiment [2], in experiment [3], in [4], in [5] and in experiment [6] was inactive. For the same compound, the outcome in [7], in [8], in experiment [9] and in experiment [10] was inactive.

As to `CCCCCCC(C=O)=Cc1ccccc1`, the result in experiment [1], in experiment [3], in experiment [4], in [5], in [6] and in [7] was inactive. Further, the outcome in experiment [8], in experiment [9] and in experiment [10] was inactive. In experiment [2], the AC50 is 33.5 µM (active).

Turning to `CCC(C)N(C)C(=O)c1cc2ccccc2c(-c2ccccc2Cl)n1` (stereo not given), the outcome in experiment [1], in [2], in [3], in experiment [4], in experiment [5] and in [6] was inactive. The result in experiment [7], in experiment [8], in [9] and in [10] was inactive.

With `CC(=O)OC1CC(C)OC(C)O1` (stereo not given), the result in experiment [1], in [2], in experiment [3], in experiment [4], in [5] and in [6] was inactive. In addition, the result in [7], in experiment [8], in experiment [9] and in experiment [10] was inactive.

In the case of `Nc1nc(Cl)nc2c1ncn2[C@H]1C[C@H](O)[C@@H](CO)O1`, the result in experiment [1], in experiment [2], in experiment [3], in [4], in experiment [5] and in experiment [6] was inactive. The outcome in experiment [7], in experiment [8], in experiment [9] and in experiment [10] was inactive.

With `CC(=O)CC(c1ccccc1)c1c(O)c2ccccc2oc1=O` (stereo not given), the outcome in experiment [1], in experiment [2], in experiment [3], in experiment [4], in experiment [5] and in experiment [6] was inactive. The result in [7], in [8], in [9] and in experiment [10] was inactive.

Regarding `Oc1ccccc1O`, the result in experiment [1], in [3], in experiment [4], in [5], in experiment [6] and in experiment [7] was inactive. The outcome in [8], in experiment [9] and in experiment [10] was inactive. Also, in [2], the AC50 is 5.53 µM (active).

On to `CCCCOC(=O)CCCCC(=O)OCCCC`, for which the result in experiment [1], in experiment [2], in experiment [3], in experiment [4], in experiment [5] and in [6] was inactive. Further, the result in [7], in [8], in [9] and in experiment [10] was inactive.

Regarding `C=CCc1ccc(OC)c(OC)c1`, the result in experiment [1], in experiment [2], in experiment [3], in [4], in [5] and in [6] was inactive. Also, the result in [7], in [8], in experiment [9] and in experiment [10] was inactive.

Take `CCOCCOCCO`: the result in experiment [1], in experiment [2], in experiment [3], in experiment [4], in experiment [5] and in [6] was inactive. The outcome in [7], in experiment [8], in [9] and in experiment [10] was inactive.

`CCCCC(CC)COP(=O)(OCC(CC)CCCC)OCC(CC)CCCC` (stereo not given): the result in experiment [1], in experiment [3], in experiment [4], in experiment [5], in experiment [6] and in experiment [7] was inactive. Moreover, the result in experiment [8], in experiment [9] and in [10] was inactive. The AC50 in [2] was 6.21 µM (active).

For the compound `c1ccc2occc2c1`, the result in [1], in [2], in experiment [3], in experiment [4], in experiment [5] and in experiment [6] was inactive. For the same compound, the result in experiment [7], in experiment [8], in experiment [9] and in [10] was inactive.

In the case of `O=C1NC(=O)C(c2ccccc2)(c2ccccc2)N1`, the result in experiment [1], in experiment [2], in [3], in [4], in experiment [5] and in [6] was inactive. Further, the outcome in [7], in experiment [8], in experiment [9] and in experiment [10] was inactive.

Turning to `CC(C)c1cccc(C(C)C)c1NC(=O)NS(=O)(=O)c1cc(C(C)(C)O)co1`, the outcome in experiment [1], in [2], in experiment [3], in [4], in experiment [5] and in experiment [6] was inactive. Also, the result in experiment [7], in [8], in experiment [9] and in experiment [10] was inactive.

In the case of `CCCCCCCCCCCCCCCCO`, the outcome in experiment [1], in experiment [2], in experiment [3], in experiment [4], in [5] and in experiment [6] was inactive. In addition, the outcome in [7], in [8], in [9] and in experiment [10] was inactive.

In the case of `C=CCCCCCCCCCCCC`, the result in experiment [1], in experiment [2], in experiment [3], in experiment [4], in [5] and in experiment [6] was inactive. In addition, the result in [7], in [8], in experiment [9] and in experiment [10] was inactive.

As to `O=C1c2c(O)cccc2Cc2cccc(O)c21`, the outcome in [1], in experiment [2], in experiment [3], in [4], in experiment [5] and in experiment [6] was inactive. Moreover, the result in experiment [7], in [8], in experiment [9] and in [10] was inactive.

(Values after PubChem BioAssay (EPA / NIEHS).)
